Assay outcomes: PubChem, National Center for Advancing Translational Sciences (NCATS)
CCT chaperon mod: High-Throughput Screening for Modulators of Cytosolic Chaperonin Activity; purified chaperonin ATPase assay, HTRF ADP detection, 30 min; activity change, % (no concentration beside the values), hits read low; hit rate 0.3% among 360,000; in the data active = activity change below about -30%
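First, chaperonin was dispensed at 40 nM or 20 nM final depending on batch activity. Next, compounds were pinned at 76 uM and ATP added at 10 uM. After 30 min at 37 °C, ADP detection reagents ran 30 min at ambient temperature.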
USP2a inh: qHTS Assay for Inhibitors of Ubiquitin-specific Protease USP2a Using CHOP2 as the Reporter; Potency, µM (titrated, usually from 38.3 µM), usual class: inhibitors; USP2 core, Ub-CHOP2 coupled fluorogenic reporter, 485/531; hit rate 0.01% among 330,000; Ubiquitin carboxyl-terminal hydrolase 2 (Homo sapiens), O75604; AID 463254, 2010
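Deubiquitinase activity read as fluorescence (485/531 nm) after Ub-CHOP2 cleavage activates the enterokinase reporter on its substrate; USP2 core 10nM, Ub-CHOP2 and substrate 25nM each, 30min compound preincubation then 60min RT; data normalized to NEM, curves fitted.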
ASM inhibitor: Inhibitors of Secretory Acid Sphingomyelinase (S-ASM): qHTS; Sphingomyelin phosphodiesterase (Homo sapiens), P17405; AID 504937, 2011; Potency, µM (titrated, usually from 57.5 µM), usual class: inhibitors; hit rate 0.006% among 340,000; placental ASM, HMU-PC fluorogenic substrate, 60 min
Target sequence (P17405 47-631 limits assumed): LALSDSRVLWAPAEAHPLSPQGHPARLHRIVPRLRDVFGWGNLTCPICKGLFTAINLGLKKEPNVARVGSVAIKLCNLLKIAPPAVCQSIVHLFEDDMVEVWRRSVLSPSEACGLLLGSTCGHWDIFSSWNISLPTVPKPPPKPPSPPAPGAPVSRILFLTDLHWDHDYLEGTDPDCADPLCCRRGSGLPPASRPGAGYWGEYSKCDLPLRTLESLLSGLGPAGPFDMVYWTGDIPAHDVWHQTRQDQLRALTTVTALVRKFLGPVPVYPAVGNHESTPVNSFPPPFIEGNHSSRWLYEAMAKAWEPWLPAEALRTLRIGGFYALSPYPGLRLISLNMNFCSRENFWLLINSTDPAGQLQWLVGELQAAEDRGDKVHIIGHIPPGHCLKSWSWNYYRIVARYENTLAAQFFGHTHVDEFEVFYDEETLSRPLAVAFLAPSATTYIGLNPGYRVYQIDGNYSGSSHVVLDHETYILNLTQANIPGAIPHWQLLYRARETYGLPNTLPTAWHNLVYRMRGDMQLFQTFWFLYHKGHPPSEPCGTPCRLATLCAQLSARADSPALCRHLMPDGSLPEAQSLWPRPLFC
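Fluorescence read-out (Ex 386 nm, Em 447 nm) after stopping the reaction at pH 10. Enzyme: ASM from human placenta; substrate HMU-PC0, 9 uM final; 60 min, 37 °C. Compound preincubation 10 min, ambient temperature.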
Mm-Cpn inhibitor: Inhibitors of TCP-1 ring complex (TRiC) of Methanococcus maripaludis (MmCpn): qHTS; purified Mm-Cpn ATPase, ADP Transcreener TR-FRET; Potency, µM (doses to about 76.9 µM), actives largely listed as inhibitors; hit rate 0.031% among 330,000; also: nearly all actives have a fitted effect of over 80% in size
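ATPase turnover read by TR-FRET ADP competition (Eu cryptate antibody/ADP-d2, 665/590 nm): 10uM ATP final, 25nM Mm-CPN final, 30 min 37degC after 10-min compound preincubation, pH 7.4 Tris/KCl/MgCl2/DTT buffer.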
Numbers stand for hits; – = inactive; ? = inconclusive; · = no result given; [ ] = dose if it differs, or a comment. Rows were chosen to be rich in hits. Some 0.3% of all compounds tested hit in one or more screens of this group. Unless noted, calls follow the shape of the dose curve; as a rule, active = well fitted curve in the direction sought with a large enough effect; inconclusive = small, poorly fitted or top-dose-only effect, or another doubt; inactive = no such curve, though single readings can be large; an effect the other way counts as inactive or inconclusive.

SMILES	CCT chaperon mod	USP2a inh	ASM inhibitor	Mm-Cpn inhibitor
COc1ccc(C)cc1S(=O)(=O)n1c([N+](=O)[O-])cnc1C	-79	–	–	–
O=C(CNC(=O)OCc1ccccc1)NC(Cc1cnc[nH]1)C(=O)O (stereo unspecified)	–	·	–	·
Cn1c(SCc2ccc(C#N)cc2Cl)nc2ccccc21	-36	–	–	–
c1ccc2[nH]c(CN3CCOCC3)nc2c1	–	–	–	–
COc1ccc(NC(=S)Nc2cc(C)ccn2)c(OC)c1	–	–	–	–
CCOC(=O)CSc1nc2cc3c(cc2cc1C#N)OCCO3	-39	–	–	–
CCOC(=O)CSc1nc2cc3c(cc2cc1C#N)OCO3	–	–	–	–
COc1ccccc1C(=O)Nc1ccc(S(=O)(=O)Nc2onc(C)c2C)cc1	–	–	–	–
CS(=O)(=O)N1CCC(C(=O)Nc2cccc(F)c2)CC1	–	–	–	–
Nc1ccc2nc(CN3CCOCC3)[nH]c2c1	-36	–	–	–
CCN(CC)S(=O)(=O)c1ccc(N2CCOCC2)c(NC(=O)C23CC4CC(CC(Cl)(C4)C2)C3)c1	-72	–	–	–
CC(=O)c1sc(-c2ccc(Cl)cc2)cc1N	–	–	–	–
COC(=O)c1ccc(C)c(NC(=O)c2ccc(Cn3cc([N+](=O)[O-])cn3)o2)c1	–	–	–	–
CSCC(=O)N1CCC(CCC(=O)NC2CC2)CC1	-53	–	–	–
Cc1ccccc1Nc1c(-c2ccncc2)nc2ccc(Br)cn12	–	–	–	–
COc1ccc(-c2nc3ccc(N4CCCC4)cc3c(=O)[nH]2)cc1OC	-79	–	–	–
CCc1nc2ccccc2c(=O)n1/N=C/c1ccc(Cl)cc1	-33	·	–	·
COC(=O)c1ccc(NC(=S)N2CCN(C(=O)c3ccco3)CC2)cc1	-40	–	–	–
COc1ccc(OC)c(NC(=O)NCc2cccnc2)c1	–	–	–	–
OC(COc1cccc2ccccc12)CN1CCOCC1 (stereo unspecified)	–	·	–	·
O=S(=O)(NCc1ccccc1)NCc1ccccc1F	-51.8	–	–	–
CCOC(=O)C1(C)CCCCCN1C(=O)c1ccc(C(F)(F)F)nc1C (stereo unspecified)	–	·	·	·
Cc1cc(NC(=O)C2CCCO2)ccc1Br (stereo unspecified)	-107	–	–	–
COC(CNC(=O)C1CCN(S(=O)(=O)c2cccc3nsnc23)CC1)OC	-75	–	–	–
CCOC(=O)c1ccc(N2C(=O)c3n[nH]c(-c4ccco4)c3C2c2cccc([N+](=O)[O-])c2)cc1 (stereo unspecified)	–	–	28.2µM	–
SMILES	CCT chaperon mod	USP2a inh	ASM inhibitor	Mm-Cpn inhibitor
O=C(Nc1nc(-c2cccs2)cs1)c1ccc(S(=O)(=O)N2CCCCC2)cc1	–	–	–	45µM
O=C(N/N=C/c1ccncc1)c1sc2ccccc2c1Cl	-83.6	–	–	–
COc1cc(S(=O)(=O)n2ccc(C)n2)c(OC)cc1Cl	–	–	–	–
CCC(=O)Nc1c(C(=O)N2CCN(c3ccccn3)CC2)cnn1-c1ccc(Cl)cc1	-56.9	–	–	–
O=c1[nH]ncc2c3ccccc3n(Cc3cccc(Cl)c3)c12	–	?	31.6µM	–
Cc1ccc2cccc(SCC(=O)Nc3ccc(F)cc3)c2n1	-73.8	–	–	–
CC(NC(=O)Nc1ccc(O)cc1)(C(F)(F)F)C(F)(F)F	–	–	–	–
Cc1ccc(-c2cc(C(=O)NCc3cccnc3)no2)cc1	–	–	–	–
O=C(O)CC(Cc1ccc(Cl)cc1)C(=O)NCC12CC3CC(CC(C3)C1)C2 (stereo unspecified)	–	–	–	–
CC1CCC(N2CCN(C(=O)c3ccccc3F)CC2)CC1 (stereo unspecified)	–	–	–	–
COCCCNCCOc1ccc(C)cc1[N+](=O)[O-]	–	–	–	–
Nc1nc(C2CCOCC2)cs1	–	–	–	–
COc1ccc(C2CC(=O)N3CN(c4ccccc4F)CSC3=C2C#N)cc1OC (stereo unspecified)	–	4.5µM	–	–
O=C(N/N=C/c1ccncc1)c1cccc(N/N=C/c2ccncc2)c1	–	–	–	–
